The values that follow come from PMC7819943, “Rice protein-binding microarrays: a tool to detect cis-acting elements near promoter regions in rice”.

The full ranking holds about 35,000 sequences; the median of “fluorescence intensity (a.u.)” is about 10,000, and the highest 2% start at about 52,000. The entries come from a sample that favours the highest values as a whole.

The target in the assay is T1, OsWOX13 (Oryza sativa, UniProt Q5QMM3 1-267).
T1 sequence: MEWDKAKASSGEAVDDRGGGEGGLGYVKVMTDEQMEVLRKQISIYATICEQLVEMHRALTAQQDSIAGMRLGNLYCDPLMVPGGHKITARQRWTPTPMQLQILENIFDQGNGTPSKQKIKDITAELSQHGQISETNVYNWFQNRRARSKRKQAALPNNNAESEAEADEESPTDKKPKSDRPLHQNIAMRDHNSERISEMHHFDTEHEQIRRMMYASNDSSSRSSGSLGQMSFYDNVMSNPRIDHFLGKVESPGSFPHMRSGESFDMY
Put plainly: protein-binding microarray (RPBM); PBS, 2% BSA, 51.3 ng/ul salmon testes DNA, 50 uM zinc acetate, 200 nM TF, 25 C, 1 h; high values mean tight binding. As to conditions: protein: recombinant; tags: N-terminal polyhistidine and DsRed monomer fusion (pET32a); label: CyDye5-dUTP incorporated in the synthesized complementary strand; 3' TTTTT single-stranded linker to array surface; dsDNA, one strand shown. In short, it runs like this: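 An Axon 4000B scanner gave the binding signal as per-feature fluorescence intensity in arbitrary units. This followed washing of a custom Agilent array that had been incubated for 1 h at 25 °C with 200 nM protein in PBS, 2% BSA, salmon testes DNA and 50 µM zinc acetate. The proteins were transcription factors fused at the N-terminus to polyhistidine and DsRed, expressed in E. coli BL21-CodonPlus and purified on Ni–NTA.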
As to “TTGTATTTGTTAATGGAATGCTGATTGGTGCACAGCAAACCGGAGTCACCTAGTGCAG”, the binding signal was 29900 fluorescence intensity (a.u.).
With “TCTAATGATAAATCATTTATCACTAATTGTAAGAGTGGTACGGAGTCACCTAGTGCAG”, the binding signal was 53400 fluorescence intensity (a.u.).
Next, “GGAAGAATTGATTGATTAAAGATATATATCGAATATCTGCCGGAGTCACCTAGTGCAG”: 40400 fluorescence intensity (a.u.); “CAGATATAAATTGAGCGACTTCCAGAGTGATCAGCACTACCGGAGTCACCTAGTGCAG”: 7440 fluorescence intensity (a.u.).
Regarding “TTTGATTTAATTTGTTCTGCAAACAGTCCGGAAAATGCCTCGGAGTCACCTAGTGCAG”, the binding signal was 53500 fluorescence intensity (a.u.).
Regarding “TCTTGTAATTATTCTATGTTTAATACTCTAAATTAGCATCCGGAGTCACCTAGTGCAG”, the binding signal is 20000 fluorescence intensity (a.u.).
In the case of “ACTATTGGAGTATGGTGCGTGATTGTCCACAATTTATTCACGGAGTCACCTAGTGCAG” it was 3150 fluorescence intensity (a.u.).
On to “ATTATTTGATTGTGGTTTAATTGTTGGTGCAACAGGGTTACGGAGTCACCTAGTGCAG”, for which the binding signal is 47900 fluorescence intensity (a.u.).
Next, “ATTAACTATAAATGATTTGGAGTCAATAGTTGGCTATAATCGGAGTCACCTAGTGCAG”: 16100 fluorescence intensity (a.u.); “TCAATCAATCAATTAATTAGTAATTCAAAGTACTAAACACCGGAGTCACCTAGTGCAG”: 40200 fluorescence intensity (a.u.); “ATGATTGATCCATGAATCCCATTATCCATCATCCTCGAGTCGGAGTCACCTAGTGCAG”: 63300 fluorescence intensity (a.u.).
In the case of “TTATTTGACACAATGCGATTGAATTGGGGTGCAGGAGTATCGGAGTCACCTAGTGCAG” it was 6780 fluorescence intensity (a.u.); in that of “AGACTATTTACAAAACTAATTACATAAATGAAAGCTAACTCGGAGTCACCTAGTGCAG”, 5260 fluorescence intensity (a.u.).
Consider “GAAACATGTTGAGATTGATTTACATTTTGTGCGCGAGAAGCGGAGTCACCTAGTGCAG”, for which the binding signal is 18000 fluorescence intensity (a.u.).
Next, “AGATACTTAATTAGTGTCTTCTATAAGCAAAGGTCAGGAACGGAGTCACCTAGTGCAG”: 11300 fluorescence intensity (a.u.); “CACTTCTGTACTTGGCGTGATTGGGCCGCGGACCGGTAGACGGAGTCACCTAGTGCAG”: 3750 fluorescence intensity (a.u.); “ATGATAACTGATTGCAATAAGGTTAGGATGTTGTCACACCCGGAGTCACCTAGTGCAG”: 52900 fluorescence intensity (a.u.).
In the case of “GTAAAAGTTAATTGATTTGTTTATACCCTCAAATAGCCATCGGAGTCACCTAGTGCAG” it was 58700 fluorescence intensity (a.u.); in that of “CAAAATTTGAAGTTTGATTGAAATTGGTACGATGTGATGGCGGAGTCACCTAGTGCAG”, 62400 fluorescence intensity (a.u.); in that of “CAAGATTTTAATAAATGCATAATTTTATGAATCGCATAGACGGAGTCACCTAGTGCAG”, 7290 fluorescence intensity (a.u.).
As for “AGTCAATCAGTCAATCTGGACCGTCCACGGCAGAAGAAGTCGGAGTCACCTAGTGCAG”, the binding signal was 30700 fluorescence intensity (a.u.).
Take “GAGTGGTAAATAATTAATTATTACATATTTGTATAAATCGCGGAGTCACCTAGTGCAG”: the binding signal was 22800 fluorescence intensity (a.u.).
Next, “TGTCGTCAAAATTTGATGGAATTCACACGAATTTAGCAACCGGAGTCACCTAGTGCAG”: 5150 fluorescence intensity (a.u.); “TTGATTGAGATGTGACTGGAAAGGTGTGTCAGTGCAGGCACGGAGTCACCTAGTGCAG”: 56800 fluorescence intensity (a.u.).
As to “ATTAGCAATTAATTAATTATTAATTGGATAATTAATCACTCGGAGTCACCTAGTGCAG”, the binding signal is 64800 fluorescence intensity (a.u.).
Regarding “CTGACTGGCTCTGATTAATTAATTGATGATCGATCGAGCGCGGAGTCACCTAGTGCAG”, the binding signal was 49800 fluorescence intensity (a.u.).
Consider “GGATTATCAATCAAGCAAGCAAACAAACACTAAGGAAACCCGGAGTCACCTAGTGCAG”, for which the binding signal was 15000 fluorescence intensity (a.u.).
For “CTCCGATTAATGTGGAAATTTCTAACCTCTACAGCGAACGCGGAGTCACCTAGTGCAG”, the binding signal is 6190 fluorescence intensity (a.u.).
Next, “TCCGATTGATTACCTTCTATAAATACCTCACCCCACCCCTCGGAGTCACCTAGTGCAG”: 57600 fluorescence intensity (a.u.); “CTGGTTCTTGATTATTATTAGGATTAGTTTGTTCCTTTGTCGGAGTCACCTAGTGCAG”: 16900 fluorescence intensity (a.u.).
In the case of “GTGCCATTAATTTTGACTACTACTTGTGTGTCCTATCAAACGGAGTCACCTAGTGCAG” it was 7280 fluorescence intensity (a.u.); in that of “TTTAATTTTGAATTTTAATTAATTGGAGTTTACACGGACTCGGAGTCACCTAGTGCAG”, 39800 fluorescence intensity (a.u.); in that of “AGGAGAAACAATTTGCAATCATCACATTGTTTAAAGAGATCGGAGTCACCTAGTGCAG”, 5330 fluorescence intensity (a.u.).
Next, “AATACACATTGACAGATGAGTTAACGCCCGTGACAGGCTGCGGAGTCACCTAGTGCAG”: 20500 fluorescence intensity (a.u.); “ATCCCTAATACGATTTACATGATTAGAGGAGAGACAATTTCGGAGTCACCTAGTGCAG”: 4470 fluorescence intensity (a.u.).
“CCCGCTTGAATGGATGGCAATCAACACAAGGAACAGACCGCGGAGTCACCTAGTGCAG”: the binding signal was 13700 fluorescence intensity (a.u.).
In the case of “AGAAAATTTAATCTTAAATATGGACATTACGAATGTACAACGGAGTCACCTAGTGCAG” it was 4110 fluorescence intensity (a.u.); in that of “TTACATGATTATGTTAATTACTACACAATTATAGGGCCTACGGAGTCACCTAGTGCAG”, 42500 fluorescence intensity (a.u.); in that of “TGCTAGTTAAATTGGGATAAAATAATGGGCCCATTTATTTCGGAGTCACCTAGTGCAG”, 4520 fluorescence intensity (a.u.).
With “TTAAATAAATTACTTTTAAATTAATAAAATGTTTGAATATCGGAGTCACCTAGTGCAG”, the binding signal is 5500 fluorescence intensity (a.u.).
In the case of “AGATGCTGATTGGTTGCGAACTATCTGTTCAATTTGCATCCGGAGTCACCTAGTGCAG” it was 46300 fluorescence intensity (a.u.); in that of “GTAGATAATTAAATCGGATTAGCATTAGATAATCAAGCAACGGAGTCACCTAGTGCAG”, 37000 fluorescence intensity (a.u.).
